Reference: ChEMBL document CHEMBL1157539, “Thousands of chemical starting points for antimalarial lead identification” (Nature, 2010)

Key:
Type in all cases: functional
Plasmodium falciparum [1] = test: GSK_TCMDC: Inhibition of Plasmodium falciparum 3D7 in whole red blood cells, using parasite LDH activity as an index of growth. Test compounds present at 2uM
Plasmodium falciparum [2] = test: GSK_TCMDC: Inhibition of Plasmodium falciparum Dd2 in whole red blood cells, using parasite LDH activity as an index of growth. Test compounds present at 2uM
HepG2 = test: GSK_TCMDC: Percent inhibition of human HepG2 cell line. Test compounds present at 10uM.

Structure (SMILES)	Inhibition (Plasmodium falciparum [1]) [%]	Inhibition (Plasmodium falciparum [2]) [%]	Inhibition (HepG2) [%]
COc1ccccc1CC1CCCN(C2CCC(NC(=O)c3cc4ccccc4[nH]3)CC2)C1 (centres undefined)	98	21	23
O=C(O)C(F)(F)F.c1cc(CN2CCC(CCN3CCCCC3)CC2)cc(-c2csc(-c3nc4ccccc4[nH]3)c2)c1	99	99	89
NS(=O)(=O)c1ccc(CNC(=O)c2cnc3c(O)cccc3c2Nc2cccc(NC(=O)c3ccc(Cl)c(Cl)c3)c2)cc1.O=C(O)C(F)(F)F	97	35	56
CCC(C(=O)Nc1ccccc1)n1nc(-c2ccc(C)c(S(=O)(=O)N3CCCCC3)c2)ccc1=O (centres undefined)	85	67	0
COc1ccc2nccc(N3CCC(CCNCc4ccc5c(n4)NC(=O)CO5)CC3)c2n1.Cl	100	72	19
Cl.O=S(=O)(c1cccc(F)c1)c1ccc(Nc2ncnc3cc(Br)sc23)cc1Cl	86	11	20
CN1CCN(c2ccc(Nc3c(C(N)=O)cnc4cc(-c5ccoc5)ccc34)cc2C(F)(F)F)CC1.Cl	100	97	13
Cl.N=C(N)Nc1ccc(OCCCCCOc2ccc(NC(=N)N)cc2)cc1	99	100	12
O=C(NCCc1ccc(O)cc1)n1c2ccccc2c2ccccc21	83	76	3
CCS(=O)(=O)O.Cc1cc(NC(=O)NC(=N)N)ccc1Cl	100	15	11
Cc1nnc2c(NC(=O)NC3CCCC3)cc3ccc(-c4cccc(CN(C)C)c4)cc3n12	90	25	42
O=C(Nc1ccc(F)c([N+](=O)[O-])c1)Nc1cc(C(F)(F)F)ccc1Cl	100	86	5
O=C(NC1CCN(CCCc2ccccc2)CC1)c1ccc(-c2cccc(C(F)(F)F)c2)s1.O=C(O)C(F)(F)F	95	47	93
CN1CCN(c2nsc3ccc(-c4ccc(NC(=O)Nc5ccccc5)cc4)cc23)CC1.O=C(O)C(F)(F)F	100	98	38
CCc1ccc(NC(=O)N(CCCN2CCN(C)CC2)Cc2csc(-c3ccc(CNCc4ccccc4)cc3)n2)cc1.O=C(O)C(F)(F)F	99	80	17
Cc1nnsc1C(=O)Nc1cccc(-c2cccc(-c3nc4cc(F)ccc4[nH]3)c2)c1	100	45	35
O=C(O)C(F)(F)F.OCC1CCN(Cc2ccc(-c3ccc(-c4nc5cc(C(F)(F)F)ccc5[nH]4)cc3)cc2)CC1	100	91	17
CCc1c(C)nc(-n2nc(C)cc2NC(=O)CCc2ccccc2)[nH]c1=O	97	97	48
CC(C)(C)c1ccc(NC(=O)c2ccc(CN3CCCN(CC4CCCCC4)CC3)cc2)cc1.O=C(O)C(F)(F)F	99	64	54
CC(CNc1nc(NCC(c2ccccc2)c2ccccc2)c2nc[nH]c2n1)c1ccccc1 (centres undefined)	93	24	5
CCc1c(CCNCCCCCCNCCc2ccc(OC)c(OC)c2CC)ccc(OC)c1OC.Cl	100	1	58
Cc1cc(=NN=Cc2ccccc2F)c2cccc(C)c2[nH]1	100	14	7
COc1ccc(CNC2Cc3ccccc3C2)cc1-c1ccc(OC)c(S(=O)(=O)NCCN2CCCC2)c1.O=C(O)C(F)(F)F	100	97	31
O=C(Nc1cccc(C(F)(F)F)c1)c1cccc(S(=O)(=O)NC2CCN(CC3CCCCC3)C2)c1.O=C(O)C(F)(F)F (centres undefined)	100	45	37
Cc1cccc2nc(-c3ccc(-c4cccc(NC(=O)C(C)CN(C)C)c4)s3)[nH]c12 (centres undefined)	92	69	12
COc1ccccc1NC(=O)NC1CCN(CCCCCNC(=O)/C=C/c2ccc(Cl)c(Cl)c2)CC1	100	15	4
Cc1cc(=NN=Cc2cccc(F)c2)c2ccc(F)cc2[nH]1	100	99	2
CS(=O)(=O)n1c(CN2CCN(c3ncc(C(F)(F)F)cc3Cl)CC2)nc2ccccc21	83	59	0
